In PubChem BioAssay AID1645854 (Buhrlage Lab, Dana-Farber Cancer Institute and Novartis …, 2021):
About 140 (0.3%) of roughly 47,000 compounds were called active. No stated cut-off is given here; in the data, active means inhibition above about 30%; inactive means the rest. The list comes from a sample in which actives are over-represented; it also holds similar structures and randomly drawn compounds.

Target: Ubiquitin carboxyl-terminal hydrolase 7 (Homo sapiens) (UniProt Q93009)
Assay: blocks human USP7 ubiquitin-rhodamine cleavage (AID 1645854)
Settings: purified USP7, Ub-rhodamine cleavage fluorescence; at 20 µM; hits give high values

Sequence of Ubiquitin carboxyl-terminal hydrolase 7 (Homo sapiens) (Q93009 whole entry, looked up): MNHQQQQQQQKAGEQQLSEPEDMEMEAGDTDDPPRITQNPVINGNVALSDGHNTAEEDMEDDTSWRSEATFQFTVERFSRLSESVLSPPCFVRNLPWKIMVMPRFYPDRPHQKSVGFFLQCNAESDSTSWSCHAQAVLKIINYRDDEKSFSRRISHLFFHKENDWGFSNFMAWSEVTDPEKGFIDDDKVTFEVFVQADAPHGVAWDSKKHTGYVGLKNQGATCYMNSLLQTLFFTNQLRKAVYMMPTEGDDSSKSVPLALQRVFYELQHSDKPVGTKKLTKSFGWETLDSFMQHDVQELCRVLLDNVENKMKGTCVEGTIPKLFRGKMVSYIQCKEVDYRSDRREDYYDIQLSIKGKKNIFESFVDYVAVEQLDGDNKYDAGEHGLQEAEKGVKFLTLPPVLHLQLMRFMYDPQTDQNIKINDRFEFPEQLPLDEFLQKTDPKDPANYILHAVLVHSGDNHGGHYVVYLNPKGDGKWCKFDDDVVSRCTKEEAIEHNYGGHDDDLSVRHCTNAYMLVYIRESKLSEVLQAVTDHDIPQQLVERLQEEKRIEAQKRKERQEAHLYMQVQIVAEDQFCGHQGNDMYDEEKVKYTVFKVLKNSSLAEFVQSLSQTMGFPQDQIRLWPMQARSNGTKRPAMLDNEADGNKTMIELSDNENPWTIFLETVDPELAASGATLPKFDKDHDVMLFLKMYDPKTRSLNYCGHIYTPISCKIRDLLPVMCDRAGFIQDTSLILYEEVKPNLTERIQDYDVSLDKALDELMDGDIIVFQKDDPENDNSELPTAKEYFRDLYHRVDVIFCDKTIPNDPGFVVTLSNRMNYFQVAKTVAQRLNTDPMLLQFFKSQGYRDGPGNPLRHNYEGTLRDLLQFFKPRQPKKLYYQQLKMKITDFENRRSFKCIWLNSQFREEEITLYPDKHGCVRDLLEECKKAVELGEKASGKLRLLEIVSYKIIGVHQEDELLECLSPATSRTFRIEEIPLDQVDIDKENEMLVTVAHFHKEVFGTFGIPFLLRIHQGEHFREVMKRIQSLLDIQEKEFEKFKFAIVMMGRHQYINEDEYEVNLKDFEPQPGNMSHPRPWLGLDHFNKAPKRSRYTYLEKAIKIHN

Compound | inhibition
Cc1nn(Cc2ccccc2)c(C)c1C(=O)NS(=O)(=O)c1ccccc1Cl | 1.27% (inactive)
Cc1ccc(NS(=O)(=O)c2cc(-c3[nH]ncc3C(=O)N3CCCC3)oc2C)cc1F | -40.8% (inactive)
CSc1cccc(NC(=O)CC(=O)Nc2ccc3nc4n(c(=O)c3c2)CCCCC4)c1 | 1.86% (inactive)
O=C(Nc1ccc2c(c1)CCC2)N1CC2CN(S(=O)(=O)c3ccccc3)CC(C1)O2 | -2.8% (inactive)
CCc1ccccc1NC(=O)COc1nsnc1N1CCOCC1 | -0.647% (inactive)
Cc1nc2sccn2c1CN1C[C@@H](c2ccccn2)[C@@]2(CCCCC(=O)N2)C1 | 5.2% (inactive)
O=C(c1cccc(F)c1)N1CCN(Cc2cc(=O)c3ccccc3[nH]2)CC1 | 2.84% (inactive)
C=C1CCC2[C@](C)(CCC[C@]2(C)C(=O)OC)[C@H]1CCc1ccoc1CNCC(=O)O (stereo partly drawn) | 1.95% (inactive)
CCOc1ccc(NC(=O)Cn2c(=O)n(CCC(=O)N3CCc4ccccc4C3)c(=O)c3ccccc32)cc1 | 3.17% (inactive)
Cc1ccc(-c2cc(=O)oc(-c3ccc(Br)cc3)n2)cc1 | 4.33% (inactive)
COc1cc2c(cc1OC)-c1cc(NCc3ccccc3)nc(=O)n1CC2 | -10.1% (inactive)
O=C(NCc1ccc2c(c1)OCO2)C1(c2ccc(Cl)cc2)CCCC1 | -12.3% (inactive)
CCc1cc(C(=O)NC2CC(C)(C)Cc3nc(N4CCCC4)ncc32)no1 (stereo not drawn) | -17.3% (inactive)
O=C(NCc1ccc(Cl)cc1)C1CCN(c2nccn3nc(-c4ccccc4)cc23)CC1 | -35.4% (inactive)
Cn1cncc1-c1cncc(CC2CCCN(S(C)(=O)=O)C2)n1 (stereo not drawn) | 0.0473% (inactive)
Cc1cccc(NC(=O)CCc2nnc3ccc(NCc4ccc5c(c4)OCO5)nn23)n1 | -2.6% (inactive)
O=C(Nc1nc(-c2ccc3c(c2)CCN3C(=O)c2ccccc2F)cs1)c1cccnc1 | 26.5% (inactive)
COc1cc(C(=O)Nc2ccc(-c3nc4cnccc4o3)cc2)cc(OC)c1OC | 5% (inactive)
O=C(NCc1cccnc1)c1cc(-c2ccncc2)n(-c2ccc(F)cc2)n1 | 0.279% (inactive)
COc1ccc(C2C3CCCCC3(O)CCN2C(=O)/C=C/c2cc(OC)c(OC)c(OC)c2)c(OC)c1 (stereo not drawn) | 2.72% (inactive)
Cn1c(=O)n(C2CCN(CCc3ccccc3)CC2)c2ncncc21 | 2.05% (inactive)
Cc1cccc(C(C)C)c1NC(=O)c1ccc(OCc2ccccc2)cc1 | 0.214% (inactive)

Compound | inhibition
CCCc1cc(=O)oc2cc(OCC(=O)NCc3ccc(OC)cc3)ccc12 | 1.51% (inactive)
NC(=O)c1c(NC(=O)c2ccccc2Oc2ccccc2)sc2c1CCN(Cc1ccccc1)C2 | -143% (inactive)
CC(=O)N1CCC(NC2(Cc3cc(C(C)(C)C)on3)COC2)CC1 | 0.342% (inactive)
CC1(C)CCc2c(cc(OCC(=O)NCC(=O)O)c3c4c(c(=O)oc23)CCC4)O1 | 8.33% (inactive)
Cc1nc(CN2CCn3c(CNC(=O)C4CC4)cnc3C2C)cs1 (stereo not drawn) | -127% (inactive)
Cn1c(SCc2ccc(Cl)cc2)nnc1-c1ccc2c(c1)OCCO2 | -49.5% (inactive)
CC1(C)C(=O)Nc2ccc(S(=O)(=O)NCc3ccc(F)cc3)cc21 | 1.68% (inactive)
CCCN(C(=O)c1cccc2c1SCCC2=O)c1ccc(F)cc1 | -4.01% (inactive)
COc1cccc(CC(NC(C)=O)C(=O)NC2CCN(C(=O)C3CCCCC3)CC2)c1 (stereo not drawn) | 5.13% (inactive)
Cc1cnc(C(=O)N2CC[C@@H]3[C@H]2CCCC(=O)N3Cc2ccccc2C(F)(F)F)cn1 | -3.69% (inactive)
COc1ccccc1CNS(=O)(=O)c1ccc2c(c1)C(=O)N(C)c1ncccc1O2 | 1.09% (inactive)
O=C(C1CCNCC1)N1CCN(c2ccccc2F)CC1 | 1.05% (inactive)
COCCn1cnc2c1c(=O)n(CC(=O)Nc1c(C)cc(C)cc1C)c(=O)n2Cc1ccccc1 | 0.0199% (inactive)
Cn1nc(C(=O)N2CCOCC2)c2c1CN(Cc1cccnc1)CC2 | -1.02% (inactive)
O=C(Nc1cc(C(F)(F)F)ccc1-n1cnc2ccccc21)c1ccc(S(=O)(=O)N2CCCCC2)cc1 | 12.8% (inactive)
CCc1ccc(-n2nnc(C(=O)Nc3nnc(CC)s3)c2C)cc1 | 0.00527% (inactive)
Cc1ccccc1CS(=O)(=O)Cc1ccc(C(=O)Nc2noc3ccccc23)o1 | 2.52% (inactive)
Cc1cc(C)n2nc(C(=O)N3CCCC(Cc4[nH]ncc4C)C3)cc2n1 (stereo not drawn) | -0.00929% (inactive)
C=C1Nc2ccccc2C(=O)N1c1cccc(NC(=O)c2ccc(F)cc2)c1 | 1.49% (inactive)
O=C(Nc1ccc(-c2nc3cnccc3o2)c(O)c1)c1ccc(-c2ccccc2)cc1 | 5.05% (inactive)
O=C(COc1cccc2ccc(N3CCC(Cc4ccccc4)CC3)nc12)Nc1cccc(F)c1 | 5.1% (inactive)
Cc1nnc(C(=O)Nc2ccc(C(=O)NCc3ccccc3C)cc2)s1 | 6.22% (inactive)

Compound | inhibition
Cc1nccn1-c1cc(N2CCCC2)nc2ccnn12 | -3.6% (inactive)
CC(Nc1nnc(Cc2ccccc2)c(=O)[nH]1)c1ccccc1 (stereo not drawn) | 19.7% (inactive)
CCc1cnc(N2CCC3(CCN(C(=O)c4cccnc4)C3)CC2)nc1 | 1.31% (inactive)
O=C1[C@H]2Cc3c([nH]c4ccccc34)CN2C(=O)CN1CC(O)c1ccccc1 (stereo partly drawn) | -145% (inactive)
CC(C)(C)c1cc(-c2ccccc2)nc(-c2ccccc2)c1 | 1.78% (inactive)
COc1ccc(CC(=O)N2CCC3(CC2)OC(C(=O)NCC(C)C)Cn2ccnc23)cc1 (stereo not drawn) | -0.841% (inactive)
Cc1ccccc1CNC(=O)CCc1nc2ccccc2c(=O)n1C | -6.78% (inactive)
CC12CCN(CCC(F)(F)F)CCN1C(=O)N(Cc1ccccn1)C2=O (stereo not drawn) | -2.02% (inactive)
COCCN1C(=O)Cc2c(C)nc(C3(C)CCCN(c4ccnc(C)n4)C3)nc21 (stereo not drawn) | -0.762% (inactive)
Cc1ccc(C)c(N(C)C(=O)c2cccc3c2SCCC3=O)c1 | -2.51% (inactive)
O=C(Nc1cccc(S(=O)(=O)N2CCCCCC2)c1)c1ccc(N2CCOCC2)c([N+](=O)[O-])c1 | 8.97% (inactive)
CC(/C=C/C(=O)NO)=C\C(C)C(=O)c1ccc(N(C)C)cc1 (stereo not drawn) | -1.05% (inactive)
O=C(Cc1ccccc1)Nc1ccc(-c2nc3cnccc3o2)c(O)c1 | 31.5% (active)
O=C(CSc1ncnc2c1sc1cccc(F)c12)N1CCCCCC1 | -136% (inactive)
O=C(CN(Cc1ccccc1)S(=O)(=O)c1ccccc1)N1CCCCCC1 | -6.83% (inactive)
CC(C)CCN1C[C@H]2CCN(C(=O)c3cnccn3)CC[C@H]2S1(=O)=O | -4.49% (inactive)
CC1(C2CCN(C(=O)NC3CCCCC3)CC2)NC(=O)NC1=O (stereo not drawn) | 2.45% (inactive)
CCCCCCSc1ncnc2c1sc1nc(-c3ccccc3)c3c(c12)CC(C)(C)OC3 | 1.19% (inactive)
O=C(NCc1ccncc1)c1nc(-c2ccc(N3CCCCC3)nc2)no1 | -95.1% (inactive)
CCC(=O)NC(=NCCc1c[nH]c2ccc(Cl)cc12)Nc1nc(C)cc(C)n1 | 6.43% (inactive)
Cn1c(=O)c2ccc(C3CCN(C(=O)CN4CCCC4)C3)nc2n(C)c1=O (stereo not drawn) | -2.1% (inactive)
CCOC(=O)C1(C)C=C(Nc2ccc(C(=O)O)c(O)c2)C(=O)N1c1ccccc1 (stereo not drawn) | -4.45% (inactive)

Compound | inhibition
OCCN1CCN(CC(O)COCCOc2ccc(Cl)cc2)CC1 (stereo not drawn) | 6.76% (inactive)
COc1ccc(Cn2c(=O)[nH]c3cc(C(=O)N4CCC(C(N)=O)CC4)ccc3c2=O)cc1 | -1.91% (inactive)
Cc1ccc(NC(=O)N2CCN3CCCCC3C2)c(C)c1 (stereo not drawn) | -0.822% (inactive)
O=C(c1cc(=O)[nH]c2ccccc12)N1CCN(Cc2cn3ccccc3n2)CC1 | -8.75% (inactive)
CC(C)CN1[C@H]2CCN(C(=O)c3cccn3C)CC[C@@H]2Oc2ccccc2S1(=O)=O | -3.56% (inactive)
COc1ccccc1NC(=O)CSc1nc2ccccc2n1S(=O)(=O)c1ccc(Br)cc1 | -6.03% (inactive)
O=C1CCCC2=C1C(c1ccc(O)cc1)n1ncc(C(=O)Nc3ccccc3)c1N2 (stereo not drawn) | 1.67% (inactive)
O=C(Nc1ccc(F)cc1F)c1csc2c1CCCCC2 | 3.29% (inactive)
COc1ccc(Cl)cc1NC(=O)C1CC(=O)NC(Nc2ccccc2)=N1 (stereo not drawn) | -1.4% (inactive)
Cc1cc(C(=O)N2CCCC2c2ccccc2C)on1 (stereo not drawn) | 0.669% (inactive)
COC1=C(OC)C(=O)C(C)=C(C)C1=O | 3.62% (inactive)
CC(=O)NC(Cc1ccccc1F)C(=O)NC1CCN(C(=O)C2CC2)CC1 (stereo not drawn) | 1.1% (inactive)
Fc1ccc(-c2nn(-c3cccc(F)c3)c3c2cnc2cc4c(cc23)OCO4)cc1 | 8.85% (inactive)
COc1cccc(CN2CCCC2c2noc(C3CC3)n2)c1 (stereo not drawn) | 0.378% (inactive)
C=C1CCC2[C@](C)(CCC[C@]2(C)C(=O)OC)[C@H]1CCc1ccoc1C[N+](C)(C)Cc1ccccc1 (stereo partly drawn) | 19.4% (inactive)
Cc1ccc(-c2cn3ccn(-c4ccc(C)cc4C)c(=O)c3n2)cc1 | 6.15% (inactive)
O=C1CCC2C(c3ccc4c(c3)OCO4)CC1N2Cc1ccccc1 (stereo not drawn) | -3.81% (inactive)
NC(=O)c1ccccc1NC(=O)C1CN(c2nc3c(F)cccc3s2)C1 | -0.695% (inactive)
COc1cccc(N2CCN(C(=O)Nc3ccc4c(c3)NC(=O)CO4)CC2)c1 | 3.68% (inactive)
Cc1ccccc1Nc1nccc(C2CCCN(C(=O)C3(c4ccccc4)CC3)C2)n1 (stereo not drawn) | -0.199% (inactive)
Cc1cc2nc(N3CCOCC3)n(CC(=O)Nc3ccccc3F)c(=O)c2n1C | -0.476% (inactive)
O=C(CN1CCCCC1)N[C@@H]1C[C@H]2Oc3ccccc3N[C@H]2[C@@H]1O | 3.93% (inactive)
